In PubChem BioAssay (EPA / NIEHS):
Results filed as inconclusive are left out. Active and inactive are the calls of the source. Rule for the calls: active = hit-call score of the fitted dose curve at least 0.9, where 1 is the maximum; inconclusive = response in the unintended direction; inactive = score below 0.9.

Legend:
[1] = tested on: guinea pig Dopamine Transporter (DAT), gene 100714898; assay: NVS_TR_gDAT: NovaScreen (NVS) Transporter Assay for guinea pig Dopamine Transporter (DAT) (AID 2283369);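 note: active compounds lower bound radioligand signal relative to DMSO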
Procedure, shortened: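 Scintillation counts of filter-retained radioligand report binding to guinea pig striatal membranes after 2 h. Activity scored as signal loss relative to DMSO, first at 25 uM in duplicate, then in concentration series to 50 uM.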

[2] = biological target: Peroxisome proliferator-activated receptor gamma (Homo sapiens) (UniProt P37231); assay: NVS_NR_hPPARg: NovaScreen (NVS) Nuclear Receptor Binding Assay for human Peroxisome Proliferator-activated Receptor gamma (PPARg) (AID 2283370)
Procedure, shortened: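 Chemicals were tested first in duplicate at 25 uM, then in concentration series if active. Binding to cell-free PPARg protein was measured by fluorescence polarization after 2 h, with loss of signal scored against DMSO.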

[3] = biological target: human Dopamine Transporter (DAT), SLC6A3 (gene 6531) (UniProt Q01959); assay: NVS_TR_hDAT: NovaScreen (NVS) Transporter Assay for human Dopamine Transporter (DAT) (AID 2283374);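 note: activity means loss of bound radioligand signal relative to DMSO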
Procedure, shortened: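 hDAT membranes + tritiated/iodinated radioligand, competitive displacement; 1 h; filter scintillation readout. Single conc 25 uM (duplicate), then conc-response for actives. DMSO = negative control.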

[4] = biological target: rat Serotonin Transporter (SERT), Slc6a4 (gene 25553) (UniProt P31652); assay: NVS_TR_rSERT: NovaScreen (NVS) Transporter Assay for rat Serotonin Transporter (SERT) (AID 2283375)
Procedure, shortened: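 Filtration-based radiodetection quantified loss of specific radioligand binding in rat forebrain membranes after 1 hour of chemical exposure, relative to DMSO. Chemicals were first tested in duplicate at 25 uM.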

[5] = biological target: human Norepinephrine Transporter (NET), SLC6A2 (gene 6530) (UniProt P23975); assay: NVS_TR_hNET: NovaScreen (NVS) Transporter Assay for human Norepinephrine Transporter (NET) (AID 2283377);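 note: cell-free membrane protein extracted from CHO cells expressing human NET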;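 for AC50: displacement of radioligand from human NET seen as loss of scintillation signal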
Procedure, shortened: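 CHO cell extracts expressing the transporter; tritiated or iodinated tracer displaced competitively; filtration plus scintillation readout at 1 h. Single-point duplicates at 25 uM, concentration series for follow-up; activity = signal drop relative to DMSO.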

[6] = biological target: Estrogen receptor beta (Homo sapiens) (UniProt Q92731); assay: OT_ER_ERbERb_1440: Odyssey Thera (OT) 24-hour HEK293T Protein-Complementation Assay for Estrogen Receptor-beta/-beta Homodimer (AID 2283380);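 note: scored as signal increase over DMSO baseline for both agonists and antagonists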
Procedure, shortened: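 HEK293T cells stably expressing ER beta LBD (aa 310-547) homodimer fragment-complementation reporter, dosed 24 h. Cells formaldehyde-fixed, Draq5-stained; gain in nuclear (agonist) or nuclear plus cytoplasmic (antagonist) fluorescence versus DMSO read by laser scanning cytometry.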

[7] = biological target: Agonist Androgen Response Element (ARE), AR (gene 367) (UniProt P10275); assay: OT_AR_ARELUC_AG_1440: Odyssey Thera (OT) 24-hour CHO-K1 Luciferase Assay for Agonist Androgen Response Element (ARE) (AID 2283379)
Procedure, shortened: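 Gain-of-signal reporter endpoint: cells (CHO-K1, hamster) are treated 24 h, luciferin/ATP reagent added, and luminescence compared with DMSO baseline.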

Chain of human Dopamine Transporter (DAT), SLC6A3 (gene 6531) (Q01959 whole entry, looked up): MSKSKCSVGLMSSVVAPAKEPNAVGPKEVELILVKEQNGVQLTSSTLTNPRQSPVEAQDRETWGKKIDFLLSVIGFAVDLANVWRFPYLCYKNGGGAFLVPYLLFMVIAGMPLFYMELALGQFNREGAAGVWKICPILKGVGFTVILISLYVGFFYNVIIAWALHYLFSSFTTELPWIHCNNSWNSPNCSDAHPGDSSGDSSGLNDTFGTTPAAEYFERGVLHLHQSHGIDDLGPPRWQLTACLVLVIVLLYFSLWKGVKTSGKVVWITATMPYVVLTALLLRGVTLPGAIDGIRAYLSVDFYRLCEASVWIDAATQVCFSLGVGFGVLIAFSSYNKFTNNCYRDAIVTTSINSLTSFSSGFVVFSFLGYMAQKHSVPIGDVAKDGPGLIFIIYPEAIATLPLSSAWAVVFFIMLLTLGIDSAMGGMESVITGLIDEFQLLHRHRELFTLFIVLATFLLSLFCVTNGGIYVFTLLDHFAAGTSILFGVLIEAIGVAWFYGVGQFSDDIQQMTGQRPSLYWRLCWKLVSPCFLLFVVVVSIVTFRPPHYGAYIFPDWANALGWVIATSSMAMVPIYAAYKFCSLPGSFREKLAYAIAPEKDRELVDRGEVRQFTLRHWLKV
Chain of human Norepinephrine Transporter (NET), SLC6A2 (gene 6530) (P23975 whole entry, looked up): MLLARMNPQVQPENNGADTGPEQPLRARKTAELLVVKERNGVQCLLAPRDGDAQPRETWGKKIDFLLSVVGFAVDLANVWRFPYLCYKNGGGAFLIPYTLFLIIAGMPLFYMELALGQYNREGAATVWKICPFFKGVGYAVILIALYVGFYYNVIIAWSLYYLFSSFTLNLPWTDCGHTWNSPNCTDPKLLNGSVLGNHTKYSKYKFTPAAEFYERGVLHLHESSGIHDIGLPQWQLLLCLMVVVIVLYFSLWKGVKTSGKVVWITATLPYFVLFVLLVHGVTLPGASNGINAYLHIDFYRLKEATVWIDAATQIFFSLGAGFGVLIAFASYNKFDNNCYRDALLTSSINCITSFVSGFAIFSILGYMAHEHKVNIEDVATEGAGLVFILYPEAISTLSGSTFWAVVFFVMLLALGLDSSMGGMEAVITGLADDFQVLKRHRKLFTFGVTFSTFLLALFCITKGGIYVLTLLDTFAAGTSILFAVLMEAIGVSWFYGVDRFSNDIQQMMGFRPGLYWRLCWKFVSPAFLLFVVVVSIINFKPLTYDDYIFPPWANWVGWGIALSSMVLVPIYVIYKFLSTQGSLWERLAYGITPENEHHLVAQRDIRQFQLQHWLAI
Chain of Peroxisome proliferator-activated receptor gamma (Homo sapiens) (P37231 whole entry, looked up): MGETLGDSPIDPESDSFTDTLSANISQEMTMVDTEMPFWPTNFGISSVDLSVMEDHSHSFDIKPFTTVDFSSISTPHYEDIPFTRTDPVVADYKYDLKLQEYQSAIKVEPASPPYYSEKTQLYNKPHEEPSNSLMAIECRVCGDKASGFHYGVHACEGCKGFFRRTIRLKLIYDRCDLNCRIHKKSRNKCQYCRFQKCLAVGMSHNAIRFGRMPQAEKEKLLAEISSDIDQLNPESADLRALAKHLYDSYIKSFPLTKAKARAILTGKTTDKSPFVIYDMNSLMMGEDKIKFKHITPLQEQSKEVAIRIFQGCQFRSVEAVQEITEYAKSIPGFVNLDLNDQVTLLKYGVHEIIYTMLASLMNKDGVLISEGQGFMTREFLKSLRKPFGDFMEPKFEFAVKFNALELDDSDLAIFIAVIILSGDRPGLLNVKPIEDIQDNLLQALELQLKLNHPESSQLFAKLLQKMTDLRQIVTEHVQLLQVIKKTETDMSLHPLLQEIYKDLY
Chain of Estrogen receptor beta (Homo sapiens) (Q92731 whole entry, looked up, the tested form may be a part): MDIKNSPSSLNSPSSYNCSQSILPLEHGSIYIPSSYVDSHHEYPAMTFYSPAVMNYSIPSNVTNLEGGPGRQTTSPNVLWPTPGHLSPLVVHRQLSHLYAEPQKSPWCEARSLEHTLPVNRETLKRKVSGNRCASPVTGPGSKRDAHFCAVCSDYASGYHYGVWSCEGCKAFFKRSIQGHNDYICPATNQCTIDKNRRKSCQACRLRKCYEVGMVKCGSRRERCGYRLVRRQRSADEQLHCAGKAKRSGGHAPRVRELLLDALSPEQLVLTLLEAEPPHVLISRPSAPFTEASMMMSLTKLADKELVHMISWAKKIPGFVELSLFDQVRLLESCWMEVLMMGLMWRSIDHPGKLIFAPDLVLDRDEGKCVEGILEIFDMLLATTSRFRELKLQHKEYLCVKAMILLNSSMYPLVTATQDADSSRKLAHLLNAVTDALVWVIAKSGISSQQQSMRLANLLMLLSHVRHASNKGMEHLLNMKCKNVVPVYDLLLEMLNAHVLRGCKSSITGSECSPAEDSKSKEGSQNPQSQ
Chain of Agonist Androgen Response Element (ARE), AR (gene 367) (P10275 whole entry, looked up): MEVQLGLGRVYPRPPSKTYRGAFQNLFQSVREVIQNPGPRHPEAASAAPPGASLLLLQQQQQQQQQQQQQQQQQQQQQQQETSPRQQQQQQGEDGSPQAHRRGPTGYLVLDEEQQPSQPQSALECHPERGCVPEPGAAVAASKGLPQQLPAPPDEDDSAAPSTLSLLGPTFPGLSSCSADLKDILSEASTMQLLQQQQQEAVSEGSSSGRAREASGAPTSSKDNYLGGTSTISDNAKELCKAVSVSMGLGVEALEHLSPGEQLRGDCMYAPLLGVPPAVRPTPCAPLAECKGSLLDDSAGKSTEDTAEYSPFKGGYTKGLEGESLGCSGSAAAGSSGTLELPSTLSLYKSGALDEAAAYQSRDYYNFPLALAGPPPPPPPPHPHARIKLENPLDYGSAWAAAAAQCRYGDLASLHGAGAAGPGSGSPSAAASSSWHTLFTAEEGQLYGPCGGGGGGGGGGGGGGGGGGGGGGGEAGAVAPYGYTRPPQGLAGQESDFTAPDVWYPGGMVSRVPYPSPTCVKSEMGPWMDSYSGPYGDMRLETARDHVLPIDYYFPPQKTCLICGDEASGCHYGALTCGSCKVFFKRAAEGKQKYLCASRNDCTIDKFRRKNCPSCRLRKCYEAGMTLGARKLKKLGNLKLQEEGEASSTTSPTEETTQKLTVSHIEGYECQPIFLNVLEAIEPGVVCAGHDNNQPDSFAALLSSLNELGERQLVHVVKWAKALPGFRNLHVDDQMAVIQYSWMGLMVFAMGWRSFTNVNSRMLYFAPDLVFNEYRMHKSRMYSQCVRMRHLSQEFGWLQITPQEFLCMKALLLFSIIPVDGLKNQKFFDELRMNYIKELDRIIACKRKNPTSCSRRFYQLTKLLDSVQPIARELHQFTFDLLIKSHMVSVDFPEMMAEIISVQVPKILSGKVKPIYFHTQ
Chain of rat Serotonin Transporter (SERT), Slc6a4 (gene 25553) (P31652 whole entry, looked up): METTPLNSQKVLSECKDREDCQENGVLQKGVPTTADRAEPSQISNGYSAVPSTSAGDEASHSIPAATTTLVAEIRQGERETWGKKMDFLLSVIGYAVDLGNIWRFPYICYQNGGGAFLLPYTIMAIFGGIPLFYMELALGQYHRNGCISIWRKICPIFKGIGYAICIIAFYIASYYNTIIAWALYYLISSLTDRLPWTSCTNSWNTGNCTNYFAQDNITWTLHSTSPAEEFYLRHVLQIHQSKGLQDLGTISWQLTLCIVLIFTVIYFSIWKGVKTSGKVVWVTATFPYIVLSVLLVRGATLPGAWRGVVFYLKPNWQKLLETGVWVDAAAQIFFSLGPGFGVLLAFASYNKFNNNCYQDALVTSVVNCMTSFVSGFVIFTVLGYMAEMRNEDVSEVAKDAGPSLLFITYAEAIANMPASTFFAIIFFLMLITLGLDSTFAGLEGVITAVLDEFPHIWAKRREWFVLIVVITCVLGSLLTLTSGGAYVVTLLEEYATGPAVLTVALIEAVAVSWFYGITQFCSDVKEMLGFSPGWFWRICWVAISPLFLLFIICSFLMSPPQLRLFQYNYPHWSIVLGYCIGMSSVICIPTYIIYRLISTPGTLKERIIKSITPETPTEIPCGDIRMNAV

With O=c1[nH]c2ccc(S(=O)CCN3CCC(Cc4ccc(F)cc4)CC3)cc2o1 (configuration not stated) the AC50 [1] was 6.75 µM (active), the outcome [2] was “inactive” and the AC50 [3] was 3.16 µM (active). For the same compound, the AC50 [4] was 0.403 µM (active), the AC50 [5] was 2.28 µM (active) and the outcome [6] was “inactive”.

For CNS(=O)(=O)c1cc(C(=O)N2CCC(CCN3C4CCC3CC(n3c(C)nc5ccccc53)C4)(c3cccc(F)c3)CC2)c(Cl)cc1F (configuration not stated), the outcome [2] was “inactive”, the AC50 [3] was 8.74 µM (active) and the AC50 [4] was 8.93 µM (active). The AC50 [5] was 2.25 µM (active), the outcome [7] was “inactive” and the outcome [6] was “inactive”.

CC(C)=CCC/C(C)=C\CO was tested, and the outcome [2] was “inactive” and the outcome [7] was “inactive”.

In the case of CC/C(=C\C(=N/O)C(N)=O)C(C)[N+](=O)[O-] (configuration not stated), the outcome [2] was “inactive”, the outcome [3] was “inactive” and the outcome [6] was “inactive”.

In the case of CCc1cc(SCc2sc(-c3ccc(C(F)(F)F)cc3)nc2CN2CCN(c3ccc(OC)cc3)CC2)ccc1OCC(=O)O, the AC50 [1] was 15.2 µM (active), the AC50 [2] was 7.42 µM (active) and the AC50 [3] was 13.9 µM (active). The AC50 [5] was 4.89 µM (active) and the outcome [6] was “inactive”.

CC1(C)C(=O)N(Br)C(=O)N1Br was tested, and the outcome [2] was “inactive”, the outcome [7] was “inactive” and the outcome [6] was “inactive”.

For CCC(C)(C)C(=O)O[C@H]1C[C@@H](C)C=C2C=C[C@H](C)[C@H](CC[C@@H]3C[C@@H](O)CC(=O)O3)[C@H]21, the outcome [2] was “inactive”, the AC50 [3] was 25 µM (active) and the outcome [5] was “inactive”. For the same compound, the outcome [6] was “inactive”.

For Cn1cnc([N+](=O)[O-])c1Sc1ncnc2nc[nH]c12, the outcome [2] was “inactive” and the outcome [6] was “inactive”.

For CC(C)=CCC/C(C)=C/CO, the outcome [2] was “inactive” and the outcome [7] was “inactive”.

For CN(C)c1ccc(N=NS(=O)(=O)O)cc1, the AC50 [1] was 27.1 µM (active) and the outcome [7] was “inactive”.

In the case of O=C(O)c1cc(N=Nc2ccc(S(=O)(=O)Nc3ccccn3)cc2)ccc1O, the outcome [2] was “inactive” and the outcome [6] was “inactive”.
